Compound activity as filed in PubChem BioAssay.
PINK1 expr mod – PINK1 expression modulation; PINK1 immunofluorescence, high-content cytometry, 24 h; Potency, µM (highest dose often 76.6 µM), inactives show top-dose activation (PINK1 increase), usual class: activators; 410,000 tested, 0.2% active; AID 624263; active means well fitted activation curve with a large enough effect; inconclusive means small, poorly fitted or top-dose-only effect; cell line not stated here; further: % of control where 0% means no effect; nearly all actives have a fitted effect of over 65% in size
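Cells are seeded, rested 12 hours, then given compound at five concentrations or DMSO for 24 hours. After fixation, blocking and antibody staining, PINK1 amount and mitochondrial localization are scored; CCCP serves as control.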
Epigenetic derep – derepresses silenced GFP reporter in murine cells. 280,000 tested, 0.2% active. Potency, µM (highest dose often 53.9 µM), inactives show at the highest dose GFP activation, hits mostly activators. AID 1865. murine LDR cells, GFP reporter derepression, 30 h; further: % of control where 0% means no effect; nearly all actives have a fitted effect of over 60% in size
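Derepression of a silenced CMV-GFP reporter in murine LDR cells is scored by enumerating GFP-positive cells with a laser-scanning microplate cytometer after 30 hours of treatment at 37 C.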
Vif-A3G inh – Vif-A3G binding inhibition; Potency, µM (series often up to 46.1 µM), for the others: at the top dose activity, negative = active, actives largely listed as inhibitors; Q9HC16; HeLa A3G-eYFP + Vif (tagged APOBEC3G with the HIV-1 protein that degrades it), YFP fluorescence, overnight; 410,000 tested, 0.076% active; further: on the % scale 0 is the no-effect control and ±100 the full control effect; nearly all actives have a fitted effect of over 60% in size
Target sequence (Q9HC16 whole entry, looked up): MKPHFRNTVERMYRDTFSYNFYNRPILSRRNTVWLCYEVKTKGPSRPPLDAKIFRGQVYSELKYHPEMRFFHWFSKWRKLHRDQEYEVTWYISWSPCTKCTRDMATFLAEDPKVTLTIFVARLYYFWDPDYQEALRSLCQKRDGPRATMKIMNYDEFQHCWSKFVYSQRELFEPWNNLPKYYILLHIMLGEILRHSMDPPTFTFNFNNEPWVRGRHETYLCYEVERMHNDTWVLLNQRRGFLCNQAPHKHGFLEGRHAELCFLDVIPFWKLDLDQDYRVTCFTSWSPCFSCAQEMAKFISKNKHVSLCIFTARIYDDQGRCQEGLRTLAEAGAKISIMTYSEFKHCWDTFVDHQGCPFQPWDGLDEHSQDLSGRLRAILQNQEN
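HeLa cells stably expressing Vif and C-terminally eYFP-tagged A3G, seeded overnight at 37 deg C, then exposed to compound by pintool overnight at 37 deg C. Rise in yellow fluorescence (Ex 488/Em 500-530, Acumen) marks blocked Vif-driven A3G degradation.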
Vif-APOBEC3F blk – inhibitors of Vif-A3F interaction. HeLa A3F-eYFP + Vif (tagged APOBEC3F with the HIV-1 protein that degrades it), YFP fluorescence increase. 390,000 tested, 0.2% active. AID 602313. Potency, µM (highest dose often 46.1 µM), for the others: top-dose activity, negative = active; further: % of control where 0% means no effect; nearly all actives have a fitted effect of over 65% in size
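HeLa cells stably expressing A3F-eYFP plus Vif, plated and incubated overnight at 37 deg C, then exposed to compounds overnight at 37 deg C. Blocked degradation read as raised yellow fluorescence (Ex 488/Em 500-530).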
* = called active by the depositor; ? = inconclusive; . = no result given; ! = a repeat was not active; [ ] = remark or other dose. Shown are actives, neighbours in structure and some others; about 0.51% of the full set was active somewhere. Unless noted, the call rests on the fitted dose curve; in most records, active means well fitted curve in the direction sought with a large enough effect; inconclusive means small, poorly fitted or top-dose-only effect, or another doubt; inactive means no such curve, though single readings can be large; an effect the other way counts as inactive or inconclusive. Potency means the concentration at half of the fitted maximal effect.

SMILES	PINK1 expr mod	Epigenetic derep	Vif-A3G inh	Vif-APOBEC3F blk
COC(=O)C1CCCCN1Cc1ccc2c(c1)CN(Cc1cn[nH]c1-c1ccc(F)cc1)CCO2 (stereo unspecified)	1%	.	.	.
CCN(CC)c1ccc(/C=C(/C#N)C(=O)NC(C)C)o1	7%	6%	?	?
O=S(=O)(Nc1nc2ccccc2nc1-[n+]1ccccc1)c1ccc(Cl)cc1	1%	-1%	1%	-23%
CCCCN1/C(=C/c2cccc[n+]2C)Sc2cc(NC(C)=O)ccc21	1%	.	-13%	-9%
O=C(O)COc1ccc(C(=O)c2cccs2)c(Cl)c1Cl	.	0%	.	.
OC(c1cccnc1)c1ccc2c(c1)CN(Cc1ccc(-c3ccccc3Cl)o1)CCO2 (stereo unspecified)	3%	.	.	.
O=C(c1cn(C2CCCN(Cc3cccc(Oc4ccccc4)c3)C2)nn1)N1CCCC1 (stereo unspecified)	0%	.	.	.
CN(C)c1ccc(/C=C/c2ccnc3ccc(-c4ccccc4)cc23)cc1	27%	.	7.1µM*	.
CC(=O)Oc1ccc2ccccc2c1C(NC(=O)Cc1ccccc1)c1ccc(Cl)cc1 (stereo unspecified)	14µM*	-1%	-3%	-8%
COC(=O)[C@@H]1CCCN1Cc1ccc2c(c1)CN(Cc1cccn1-c1ccc(Cl)cn1)CCO2	-1%	.	.	.
CCOC(=O)N1CCN(Cc2ccc3c(c2)CN(C(=O)c2ccc4ncccc4c2)CCO3)CC1	0%	.	.	.
Cc1ccc(NC(=O)/C=C/c2ccc([N+](=O)[O-])s2)cc1	?	8.9µM*	3.2µM*	7.9µM*
CC(NC(=O)/C(C#N)=C/c1ccc([N+](=O)[O-])o1)c1ccccc1 (stereo unspecified)	3%	.	22µM*	11µM*
COc1ccc2[nH]c(C(=O)N/N=C/c3ccc(OC)c(O)c3)cc2c1	6%	.	2.5µM*	1%
CCN(CC)c1ccc(/C=C(/C#N)c2nc3ccc(C)cc3[nH]2)c(OC(C)C)c1	?	5µM*	?	-2%
O=C(N/N=C/C=C/c1ccco1)c1ccncc1	1%	3%	3%	11µM*
Cc1ccc(NC(=O)Nc2nnc(-c3ccncc3)s2)cc1C	16µM*	2%	1%	6%
Cc1onc(-c2c(F)cccc2Cl)c1C(=O)Nc1cc(S(=O)(=O)N2CCCCC2)ccc1O	16µM*	.	-3%	1%
COc1cc(NC(=O)COC(=O)c2n[nH]c3ccccc23)c(C)cc1[N+](=O)[O-]	45µM*	0%	-7%	-4%
COc1cccc(C(=O)NCC2Cc3cccc(-c4nc(C)cnc4C)c3O2)c1OC (stereo unspecified)	1%	.	.	.
O=C1c2ccccc2-c2nc3ccccc3cc21	0%	.	-8%	2.8µM*
CN(C)c1ccc(NC2=C([N+](=O)[O-])CS(=O)(=O)C2)cc1	2%[38.3 µM]	16µM*	-3%	-7%
CCn1c(-c2ccccc2F)nc2cc(C(=O)NCc3ccc(C)o3)cc(NC(C)=O)c21	0%	.	.	.
CCCCCn1c(=O)[nH]c2cc(C(=O)Nc3cc(OC)cc(OC)c3)ccc2c1=O	3%	2%	-1%	28µM*
O=C(N/N=C/c1cn(-c2cccs2)nc1-c1ccccc1)c1ccccc1O	28µM*	-3%	-4%	-13%
SMILES	PINK1 expr mod	Epigenetic derep	Vif-A3G inh	Vif-APOBEC3F blk
Cc1nc(SCc2nc3cc(Cl)c(F)cc3[nH]2)c2oc3ccccc3c2n1	14µM*	.	?	-24%
COc1ccc2c(c1)c1nc3ccccc3nc1n2CCn1c(=O)oc2ccccc21	4µM*	0%	0%	?
CCc1ccc(C(=O)c2cn(CC(=O)Nc3ccc(OC)c(Cl)c3)c3nc(C)ccc3c2=O)cc1	9%	16µM*	3%	4%
Oc1cc(-c2nc3ccccc3s2)cc2c1OCCN(Cc1cn[nH]c1-c1ccc(Cl)cc1)C2	0%	.	.	.
N#C/C(=C/c1ccc(N2CCCCCC2)o1)c1ccc(F)cc1	21%	.	?	28µM*
CCCCNc1c(-c2ccc(SC(C)CC)cc2)nc2cnccn12 (stereo unspecified)	-1%	.	?	10µM*
CCC/C=N/NC(=O)c1[nH]c2c([N+](=O)[O-])cccc2c1C	11%	-1%	7.1µM*	9%
COc1cc(/C=C2\SC(=S)N(CC(=O)NC3=NCCS3)C2=O)cc(OC)c1OC	28µM*	?	-9%	0%
COc1ccc(-c2nc3cnc(Oc4ccccc4)nc3n(CCC#N)c2=O)cc1	5%	.	.	.
S=C(c1cn(CCOc2cccc3ccccc23)c2ccccc12)N1CCCC1	28µM*	-1%	-7%	-22%
CCNc1ncc2nc(-c3ccccc3)c(=O)n(-c3ccc(OC)cc3)c2n1	1%	.	.	.
COc1ccc(CNC(=O)CSc2ncc3c(n2)-c2cc(Cl)ccc2N(Cc2ccccc2)S3(=O)=O)cc1OC	0%	22µM*	-2%	0%
COc1ccc(C(=O)NCCc2ccccc2)cc1OC	0%	.	8%	?
Cc1cc(NC(=O)Nc2nnc(N(C)Cc3ccccc3)s2)ccc1Br	-1%	-1%	13µM*	?
COCC(=O)Nc1cc(C(=O)N2CCCOc3c(cccc3OC)C2)c2c(c1)nc(C1CCC1)n2C	1%	.	.	.
CCN1/C(=C/C=C/c2oc3ccc4ccccc4c3[n+]2CC)Oc2ccc3ccccc3c21	?	0.13µM*	-101%	-343%
CCCCCCCCCCCCCCCC[n+]1ccc(/C=C/c2c[nH]c3ccccc23)c2ccccc21	.	.	1%	.
Cc1ccc(/C=C/C(=O)Nc2ccc([N+](=O)[O-])cc2)o1	?	1%	3%	-7%
Cc1cc(C(=O)Nn2c(C3CCCCC3)nc3ccccc3c2=O)ccc1[N+](=O)[O-]	16µM*	-2%	-15%	-1%
COc1ccc(N/C=C\C(=O)c2ccc(Br)cc2)cc1OC	40µM*	?	-29%	32µM*
COC(=O)c1cc(CNC(=O)c2ccc(N(C)C)cc2)cc(NC(=O)c2ccccc2Cl)c1	0%	.	.	.
COc1ccccc1N1C(=O)C(Cl)=C(Nc2ccccc2O)C1=O	2%	13%	?	22µM*
O=C(Nc1cc(F)cc(F)c1)c1ccc(NCCc2ccccc2)c([N+](=O)[O-])c1	?	-1%	-17%	?
COC(=O)c1c(OCc2ccccc2)cc(=O)n2c1CCN(Cc1cccc(C)n1)CC2	2%	.	.	.
CCC(NC(=S)NCc1ccc(F)cc1)c1ccc(C(C)C)cc1 (stereo unspecified)	16µM*	.	3%	-25%
SMILES	PINK1 expr mod	Epigenetic derep	Vif-A3G inh	Vif-APOBEC3F blk
CN(C)S(=O)(=O)c1ccc2c(c1)C(=O)c1cc(S(=O)(=O)N(C)C)ccc1CC2	2%	.	1%	4%
COc1ccc(NC(=O)Nc2ccc(OC)cc2)cc1	7%	0%	0%	-1%
Cc1cc(C)nc(NC(=NCc2ccc3c(c2)OCO3)NC(=O)Nc2ccccc2)n1	14µM*	4%	1%	-1%
Cc1cccc(-c2noc(-c3ccc(NCc4ccco4)c([N+](=O)[O-])c3)n2)c1	2%	-4%	1%	10µM*
N#Cc1cccc(NC(=O)c2ccccc2C(=O)O)c1	-1%[38.3 µM]	0%	2%	-5%
CCNC(=O)C1CCCN(c2nnc(C)c3c(C)n(-c4ccc(C)cc4)nc23)C1 (stereo unspecified)	1%	1%	-3%	7%
